From PubChem BioAssay come the findings set out here.

In the test the test system is Wnt5a (protein binding on small-molecule microarray). Nature of the test: Wnt5a binders on small-molecule microarray, primary screen, biophysical, 635/667 nm fluorescence (AID 1142).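 Also: fluorescence read at 667 nm with signal to noise per printed feature.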 Conditions: 635 nm fluorescence, higher = more signal.
In turn, `COc1cc2c(cc1O)C(c1cccs1)N(Cc1cc3c(cc1Br)OCO3)CC2` (stereo not given) registered a composite z-score of 0.594.

On to `CCC#CCN(Cc1ccccc1Br)[C@H](/C=C/C1CC1)[C@@H](O)Cc1ccccc1`, for which the composite z-score is -0.679.

In the case of `COC(=O)[C@@]1(Cc2ccccc2)[C@H]2c3cc(C(=O)N4CCCC4)n(CCc4ccccn4)c3C[C@H]2CN1C(=O)c1ccccc1`, the composite z-score amounted to 0.372.

Turning to `CCCCC(CC)C(O)C1C=CC2C(=O)N(c3ccccc3)C(=O)C2N1Nc1ccccc1F` (stereo not given), the composite z-score worked out at 0.507.

Compound `[N-]=[N+]=Nc1ccccc1[C@@H]1OC(c2ccc(OCCCO)cc2)=N[C@]1(Cc1ccccc1)C(=O)N1CCCCC1` returned a composite z-score of 0.906.

In turn, `CC1CC/C=C\[C@H]2OC34C=CCN(C(C)C)C(=O)[C@H]3N(CCO)C(=O)[C@@H]4C2C(=O)O1` (stereo not given in full) showed a composite z-score of -0.417.

The compound `CCOC(=O)C1=C[C@@H](C(C)(C)C)N(S(=O)(=O)c2ccc(C)cc2)[C@H]1c1cccc2ccccc12` came in with a composite z-score of -0.219.

In turn, `CC(C)[Si]1(C(C)C)OCc2cc(-c3ccc(-c4ccc(Cl)c(Cl)c4)o3)nc(-c3ccccc3)c21` registered a composite z-score of -0.345.

Compound `CCCCCCc1nc(Cc2cc(OC)c(OC)c(OC)c2)cc2c1[Si](C(C)C)(C(C)C)OC2` came in with a composite z-score of 0.03.

`C=CC[C@@H](OC(=O)Nc1ccc(SC)cc1)c1ccc(O)c(F)c1` yielded a composite z-score of 0.175.

Consider `Cc1ccc(NN2C(C(O)c3c(F)cccc3Cl)C=CC3C(=O)N(C4CCCCC4)C(=O)C32)cc1` (stereo not given), for which the composite z-score worked out at 0.361.

`COc1ccc([Si](C)(C)[C@@H]2[C@@H](CC(=O)N(CCO)Cc3ccccc3)O[C@]3(C(=O)N(Cc4cccc(N5CCCCC5=O)c4)c4ccccc43)[C@H]2C)cc1` returned a composite z-score of 0.585.

Regarding `NC(=O)[C@H]1[C@@H]2C(=O)O[C@@H](c3ccccc3)[C@@H](c3ccccc3)N2[C@@H](c2ccc(OCCO)cc2)[C@]12C(=O)Nc1ccc(C#CCCO)cc12`, the composite z-score worked out at 0.262.

Consider `COc1cc(C(O)C2C=CC3C(=O)N(C)C(=O)C3N2Nc2ccccc2)cc(OC)c1OC` (stereo not given), for which the composite z-score is 0.238.

Regarding `C#Cc1cc2ccccc2oc1=O`, the composite z-score was -0.365.

As for `CC(=O)NCCCC[C@@H]1NC(=O)[C@@H]2C[C@H](C(=O)NCCCCCN)[C@H](c3cccc(OCCO)c3)N2C1=O`, the composite z-score stood at 0.698.

`COc1ccc(CCNC(=O)[C@@]2(c3ccc([N+](=O)[O-])cc3)CC(=O)N(C3CCCCC3)[C@@H]2c2ccc(CO)cc2)cc1` registered a composite z-score of 0.199.

In the case of `NCCCCCNC(=O)[C@@H]1C[C@@H]2C(=O)N[C@@H](CCCCN)C(=O)N2[C@@H]1c1ccc(O)cc1`, the composite z-score was -0.0113.

Consider `NCCCCCNC(=O)[C@H]1C[C@H]2C(=O)N3CCC[C@H]3C(=O)N2[C@H]1c1cccc(OCCO)c1`, for which the composite z-score came to 0.444.

For `COCCOC(=O)N1C(=O)[C@@]2(c3cc(C#CCCO)ccc31)[C@H](c1ccc(OCCO)cc1)N1[C@H](c3ccccc3)[C@H](c3ccccc3)OC(=O)[C@H]1[C@@H]2C(=O)Nc1nc2ccccc2s1`, the composite z-score was determined as 0.508.

`COC(=O)C1=CC(CCCO)=CC(c2cccs2)N(C)C=C1C(=O)OC` (stereo not given) gave a composite z-score of -0.149.

`COCCOC(=O)N1C(=O)[C@@]2(c3cc(C#CC4(O)CCCCCC4)ccc31)[C@H](c1ccc(O)cc1)N1[C@H](c3ccccc3)[C@H](c3ccccc3)OC(=O)[C@H]1[C@@H]2C(=O)N1CCN(c2ncccn2)CC1` gave a composite z-score of 0.623.

In turn, `COc1ccc([Si](C)(C)[C@@H]2[C@@H](CCO)O[C@]3(C(=O)N(Cc4cccc(NC(=O)[C@H](C)O)c4)c4ccccc43)[C@H]2C)cc1` showed a composite z-score of 0.736.

Compound `Cc1ccc(S[C@]2(C(=O)O)CC(=O)N(C3CCCCC3)[C@@H]2c2ccc(CO)cc2I)cc1` registered a composite z-score of 0.0473.

`O=C1C[C@]2(c3ccc([N+](=O)[O-])cc3)C(=O)N(C3CC3)c3cc(CO)ccc3[C@H]2N1CC12CC3CC(CC(C3)C1)C2` returned a composite z-score of -0.178.

As for `COCCCNC(=O)[C@@]1(Sc2ccc(C)cc2)CC(=O)N(C2Cc3ccccc3C2)[C@@H]1c1ccc(CO)cc1`, the composite z-score was -0.228.

The compound `O=C1OCCC=C[C@H]2OC34C=CCN(c5ccc6ccccc6c5)C(=O)[C@H]3N(CCCO)C(=O)[C@@H]4C12` (stereo not given in full) yielded a composite z-score of -1.2.

Consider `COC(=O)[C@@]1(Cc2ccc(F)cc2)[C@H]2c3cc(C(=O)N(C)C)n(CCc4ccc(OC)c(Br)c4)c3C[C@H]2CN1C(=O)c1ccccc1`, for which the composite z-score was 1.88.

For the compound `[N-]=[N+]=Nc1ccccc1C[C@@]1(C(N)=O)N=C(c2ccc(OCCCO)cc2)O[C@@H]1c1ccccc1N=[N+]=[N-]`, the composite z-score was 0.351.

For the compound `O=C(NCc1ccc(F)cc1)[C@H]1C[C@H]2C(=O)NCC(=O)N2[C@H]1c1ccc(O)cc1`, the composite z-score was 0.205.

Compound `C=CCNC(=O)[C@@H]1[C@H]2C(=O)O[C@H](c3ccccc3)[C@H](c3ccccc3)N2[C@H](c2ccccc2OCCO)[C@@]12C(=O)Nc1ccc(C#CCCO)cc12` displayed a composite z-score of 0.27.

`CCOC(=O)C[C@H]1[C@H](OC(=O)Cc2ccc3c(c2)OCO3)[C@@H](NC(=O)C2CCCCC2)c2cc(OCCCO)ccc2N1C(=O)c1ccccc1`: the composite z-score is -0.0729.

As to `COc1ccc([Si](C)(C)[C@@H]2[C@@H](CCO)O[C@]3(C(=O)N(Cc4ccccc4)c4ccc(N5CCOC5=O)cc43)[C@H]2C)cc1`, the composite z-score turned out to be 0.0035.

`C=C(/C(=C/C[C@H](OC(C)=O)c1ccc(CO)o1)c1cnc2ccccc2c1)C(C)C` gave a composite z-score of 0.473.

`CCCCCCCCCCC(O)C1C=CC2C(=O)N(c3ccccc3)C(=O)C2N1Nc1ccc(C#N)cc1` (stereo not given) yielded a composite z-score of 0.525.
